# In the supplement of paper PMC8728848:
# This is one part of a sample in which the strongest signals are shown more often than they occur.
# B1: LTL (Lotus tetragonolobus), P19664 (protein)
# chain: VSFNYTEFKDDGSLILQGDAKIWTDGRLAMPTDPLVNNPKTTRSAGRALYATPVPIWDSATGNVASFVTSFNFLFVIRELKYTPTDGLVFFLAPVGTEIPSGSTGGFLGIFDGSNGFNQFVAVEFDSYHNIWDPKSLRSSHVGIDVNSIMSLKAVNWNRVSGSLEKATIIYDSQTNILSVVMTSQNGQITTIYGTIDLKTVLPEKVSVGFSATTGNPEREKHDIYSWSFTSTLKEPEEQA
# Assays:
# Assay in all cases: glycan array binding signal (z-score within array); higher = stronger binding
# Details in all cases: glycan notation: IUPAC condensed, linker removed
# [1] = biological target: GlcNAc(b1-2)Man(a1-3)[GlcNAc(b1-2)Man(a1-6)]Man(b1-4)GlcNAc(b1-4)GlcNAc
# Method in brief: (§1)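 The Consortium for Functional Glycomics database supplied 3228 glycan arrays, of which those lacking an available protein sequence were dropped. The binding signal, a within-array Z-score, was averaged across arrays of the same protein sequence and across linkers. Negative scores can be read as non-binding.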
# GlcNAc(b1-3)Gal(b1-4)Glc = biological target: GlcNAc(b1-3)Gal(b1-4)Glc
# Method in brief: as §1
# [2] = biological target: GlcNAc(b1-3)Gal(b1-4)GlcNAc(b1-3)Gal(b1-4)GlcNAc(b1-3)Gal(b1-4)GlcNAc(b1-2)[GlcNAc(b1-3)Gal(b1-4)GlcNAc(b1-3)Gal(b1-4)GlcNAc(b1-3)Gal(b1-4)GlcNAc(b1-6)]Man(a1-6)[GlcNAc(b1-3)Gal(b1-4)GlcNAc(b1-3)Gal(b1-4)GlcNAc(b1-3)Gal(b1-4)GlcNAc(b1-2)Man(a1-3)]Man(b1-4)GlcNAc(b1-4)[Fuc(a1-6)]GlcNAc
# Method in brief: as §1
# [3] = biological target: GlcNAc(b1-3)Gal(b1-4)GlcNAc(b1-6)[Gal(b1-3)]GalNAc
# Method in brief: as §1
# Kdn(a2-3)Gal(b1-3)GalNAc = biological target: Kdn(a2-3)Gal(b1-3)GalNAc
# Method in brief: as §1
# Man(a1-3)[Man(a1-6)]Man = biological target: Man(a1-3)[Man(a1-6)]Man
# Method in brief: as §1
# [4] = biological target: Man(a1-3)[Man(a1-6)]Man(a1-6)[Man(a1-3)]Man
# Method in brief: as §1
# [5] = biological target: Neu5Ac(a2-3)Gal(b1-3)GalNAc(b1-3)Gal(b1-4)GlcNAc
# Method in brief: as §1
# [6] = biological target: Neu5Ac(a2-3)Gal(b1-3)GlcNAc(b1-2)Man(a1-3)[Neu5Ac(a2-3)Gal(b1-3)GlcNAc(b1-2)Man(a1-6)]Man(b1-4)GlcNAc(b1-4)GlcNAc
# Method in brief: as §1
# [7] = biological target: Neu5Ac(a2-3)Gal(b1-3)[Fuc(a1-4)]GlcNAc
# Method in brief: as §1
# [8] = biological target: Neu5Ac(a2-3)Gal(b1-3)[Neu5Ac(a2-6)]GlcNAc(b1-3)[Fuc(a1-3)[Gal(b1-4)]GlcNAc(b1-6)]Gal(b1-4)Glc
# Method in brief: as §1
# Neu5Ac(a2-3)Gal(b1-4)Glc = biological target: Neu5Ac(a2-3)Gal(b1-4)Glc
# Method in brief: as §1
# [9] = biological target: Neu5Ac(a2-3)Gal(b1-4)GlcNAc(b1-2)Man
# Method in brief: as §1
# [10] = biological target: Neu5Ac(a2-3)Gal(b1-4)GlcNAc(b1-3)Gal(b1-4)GlcNAc(b1-2)Man(a1-3)[Neu5Ac(a2-3)Gal(b1-4)GlcNAc(b1-3)Gal(b1-4)GlcNAc(b1-2)Man(a1-6)]Man(b1-4)GlcNAc(b1-4)GlcNAc
# Method in brief: as §1
# [11] = biological target: Neu5Ac(a2-3)Gal(b1-4)GlcNAc(b1-3)Gal(b1-4)GlcNAc(b1-3)Gal(b1-4)GlcNAc
# Method in brief: as §1
# [12] = biological target: Neu5Ac(a2-3)Gal(b1-4)GlcNAc(b1-3)Gal(b1-4)GlcNAc(b1-3)Gal(b1-4)GlcNAc(b1-2)Man(a1-3)[Neu5Ac(a2-3)Gal(b1-4)GlcNAc(b1-3)Gal(b1-4)GlcNAc(b1-3)Gal(b1-4)GlcNAc(b1-2)Man(a1-6)]GalNAc
# Method in brief: as §1
# [13] = biological target: Neu5Ac(a2-3)Gal(b1-4)GlcNAc(b1-6)[Neu5Ac(a2-3)Gal(b1-3)]GalNAc
# Method in brief: as §1
# [14] = biological target: Neu5Ac(a2-3)Gal(b1-4)[Fuc(a1-3)]GlcNAc
# Method in brief: as §1
# [15] = biological target: Neu5Ac(a2-3)Gal6S(b1-4)[Fuc(a1-3)]GlcNAc
# Method in brief: as §1
# Neu5Ac(a2-6)Gal = biological target: Neu5Ac(a2-6)Gal
# Method in brief: as §1
# [16] = biological target: Neu5Ac(a2-6)Gal(b1-4)GlcNAc(b1-2)Man(a1-6)[Gal(b1-4)GlcNAc(b1-2)Man(a1-3)]Man(b1-4)GlcNAc(b1-4)GlcNAc
# Method in brief: as §1
# [17] = biological target: Neu5Ac(a2-6)Gal(b1-4)GlcNAc(b1-2)[Neu5Ac(a2-6)Gal(b1-4)GlcNAc(b1-4)]Man(a1-3)[GlcNAc(b1-4)][Neu5Ac(a2-6)Gal(b1-4)GlcNAc(b1-2)[Neu5Ac(a2-6)Gal(b1-4)GlcNAc(b1-6)]Man(a1-6)]Man(b1-4)GlcNAc(b1-4)GlcNAc
# Method in brief: as §1
# [18] = biological target: Neu5Ac(a2-6)Gal(b1-4)GlcNAc(b1-3)Gal(b1-4)GlcNAc(b1-2)Man(a1-3)[Neu5Ac(a2-6)Gal(b1-4)GlcNAc(b1-3)Gal(b1-4)GlcNAc(b1-2)Man(a1-6)]GalNAc
# Method in brief: as §1
# [19] = biological target: Neu5Ac(a2-6)Gal(b1-4)GlcNAc(b1-3)Gal(b1-4)GlcNAc(b1-3)Gal(b1-4)GlcNAc
# Method in brief: as §1
# [20] = biological target: Neu5Ac(a2-6)Gal(b1-4)GlcNAc(b1-3)Gal(b1-4)GlcNAc(b1-3)Gal(b1-4)GlcNAc(b1-2)Man(a1-3)[Neu5Ac(a2-6)Gal(b1-4)GlcNAc(b1-3)Gal(b1-4)GlcNAc(b1-3)Gal(b1-4)GlcNAc(b1-2)Man(a1-6)]GalNAc
# Method in brief: as §1
# [21] = biological target: Neu5Ac(a2-6)Gal(b1-4)GlcNAc(b1-3)Gal(b1-4)GlcNAc(b1-3)[Neu5Ac(a2-6)Gal(b1-4)GlcNAc(b1-3)Gal(b1-4)GlcNAc(b1-6)]GalNAc
# Method in brief: as §1
# [22] = biological target: Neu5Ac(a2-6)Gal(b1-4)GlcNAc(b1-3)Gal(b1-4)[Fuc(a1-3)]GlcNAc(b1-3)Gal(b1-4)[Fuc(a1-3)]GlcNAc
# Method in brief: as §1
# [23] = biological target: Neu5Ac(a2-8)Neu5Ac(a2-8)Neu5Ac(a2-3)[Gal(b1-3)GalNAc(b1-4)]Gal(b1-4)Glc
# Method in brief: as §1
# Neu5Ac(b1-6)GalNAc = biological target: Neu5Ac(b1-6)GalNAc
# Method in brief: as §1
# [24] = biological target: Neu5Gc(a2-8)Neu5Gc(a2-3)Gal(b1-4)GlcNAc(b1-3)Gal(b1-4)GlcNAc
# Method in brief: as §1
binder,measurement,setting,value
B1,glycan array binding signal (z-score),[1],-0.3
same,glycan array binding signal (z-score),GlcNAc(b1-3)Gal(b1-4)Glc,-0.196
same,glycan array binding signal (z-score),[2],0.185
same,glycan array binding signal (z-score),[3],-0.142
same,glycan array binding signal (z-score),Kdn(a2-3)Gal(b1-3)GalNAc,0.043
same,glycan array binding signal (z-score),Man(a1-3)[Man(a1-6)]Man,-0.207
same,glycan array binding signal (z-score),[4],0.02
same,glycan array binding signal (z-score),[5],-0.26
same,glycan array binding signal (z-score),[6],-0.099
same,glycan array binding signal (z-score),[7],0.005
same,glycan array binding signal (z-score),[8],-0.123
same,glycan array binding signal (z-score),Neu5Ac(a2-3)Gal(b1-4)Glc,-0.023
same,glycan array binding signal (z-score),[9],0.022
same,glycan array binding signal (z-score),[10],2.77
same,glycan array binding signal (z-score),[11],-0.035
same,glycan array binding signal (z-score),[12],5.64
same,glycan array binding signal (z-score),[13],-0.237
same,glycan array binding signal (z-score),[14],-0.31
same,glycan array binding signal (z-score),[15],2.84
same,glycan array binding signal (z-score),Neu5Ac(a2-6)Gal,-0.162
same,glycan array binding signal (z-score),[16],-0.242
same,glycan array binding signal (z-score),[17],-0.15
same,glycan array binding signal (z-score),[18],1.11
same,glycan array binding signal (z-score),[19],-0.226
same,glycan array binding signal (z-score),[20],2.02
same,glycan array binding signal (z-score),[21],3.76
same,glycan array binding signal (z-score),[22],-0.039
same,glycan array binding signal (z-score),[23],0.131
same,glycan array binding signal (z-score),Neu5Ac(b1-6)GalNAc,-0.326
same,glycan array binding signal (z-score),[24],-0.15
